The values that follow come from PubChem BioAssay (NCI).

About 83,000 compounds went through this panel and 20% of them were active in at least one assay; those are over-represented in the sample as a whole.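 A percent growth of 40 corresponds to 60% growth inhibition; 0 means no net growth; -100 means all cells died. Active threshold: below 10.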 A number with no mark means an inactive call. The source made the active and inactive calls.

Assay in all cases: NCI-60 one-dose screen, 48 h (100 = growth as untreated, 0 = no growth, -100 = all killed)
One experiment concerns HCT-15 colon. Particulars: 10 µM unless noted.
For a further experiment, the system named is HT29 colon. The note with it: 10 µM unless noted.
For the next experiment, the system named is SNB-75 CNS. Particulars: 10 µM unless noted.
For the next experiment, the system named is SNB-19 CNS. Particulars: 10 µM unless noted.
The subject of the next experiment is U251 CNS. The note with it: 10 µM unless noted.
A further experiment concerns PC-3 prostate. The note with it: 10 µM unless noted.
Another experiment concerns SK-MEL-5 melanoma. Particulars: 10 µM unless noted.
Another experiment concerns UACC-62 melanoma. The note with it: 10 µM unless noted.
Another experiment has as its system LOX IMVI melanoma. The note with it: 10 µM unless noted.
Another experiment deals with SK-MEL-28 melanoma. Particulars: 10 µM unless noted.
The test system of another experiment is SK-MEL-2 melanoma. The note with it: 10 µM unless noted.
Another experiment relates to EKVX NSCLC. The note with it: 10 µM.
The next experiment relates to SN12C renal. The note with it: 10 µM unless noted.
In another experiment the test system is UO-31 renal. Particulars: 10 µM unless noted.
The test system of another experiment is TK-10 renal. Particulars: 10 µM unless noted.
A further experiment relates to ACHN renal. The note with it: 10 µM unless noted.
The test system of the next experiment is CAKI-1 renal. Particulars: 10 µM unless noted.
A further experiment concerns A498 renal. The note with it: 10 µM unless noted.
The subject of a further experiment is CCRF-CEM leukemia. The note with it: 10 µM.
In another experiment the test system is MOLT-4 leukemia. The note with it: 10 µM unless noted.

Turning to `COc1cccc(Cn2cc3c(c2)-c2oncc2CC3)c1`, the growth was 18.7% in the experiment with HCT-15 colon; 9.25% (active) with HT29 colon; 25.2% with SNB-75 CNS; 39.4% in the experiment with SNB-19 CNS; 31.7% in the experiment with U251 CNS; 27.4% in the experiment on PC-3 prostate. The growth in the experiment with SK-MEL-5 melanoma was 6.37% (active); in the experiment on UACC-62 melanoma, 46.2%; in the experiment on LOX IMVI melanoma it was 34.7%; with SK-MEL-28 melanoma it was 51.9%; in the experiment with SK-MEL-2 melanoma it was 35.5%; in the experiment with EKVX NSCLC it was 27.2%. Besides, the growth was 34.5% in the experiment on SN12C renal; 38.8% with UO-31 renal; 69.4% in the experiment with TK-10 renal; 42.7% with ACHN renal; 13.9% with CAKI-1 renal; 36.4% in the experiment with A498 renal. Further, the growth was 15.2% in the experiment with CCRF-CEM leukemia and 26.6% with MOLT-4 leukemia.

In the case of `COc1ccc2cc(C(C)C(=O)Nc3ccc(S(=O)(=O)Nc4cc(C)on4)cc3)ccc2c1` (centres undefined), the growth in the experiment on HCT-15 colon was 93.8%; in the experiment with HT29 colon it was 121%; in the experiment with SNB-75 CNS, 99.7%; in the experiment with SNB-19 CNS, 117%; with U251 CNS, 98.9%; in the experiment on PC-3 prostate, 104%. Further, the growth was 110% in the experiment with SK-MEL-5 melanoma; 108% with UACC-62 melanoma; 96.2% in the experiment with LOX IMVI melanoma; 111% in the experiment with SK-MEL-28 melanoma; 117% in the experiment on SK-MEL-2 melanoma; 97.5% in the experiment with EKVX NSCLC. Besides, the growth in the experiment on SN12C renal was 116%; with UO-31 renal, 90%; in the experiment with TK-10 renal it was 103%; in the experiment with ACHN renal, 97.3%; with CAKI-1 renal it was 86.4%; with MOLT-4 leukemia, 106%.

On to `C[C@]12CC[C@H]3[C@@H](CC[C@H]4C[C@@H](O)CC[C@@]43C)[C@@H]1CC(=O)C2`, for which the growth was 100% in the experiment with HCT-15 colon; 96.9% in the experiment with HT29 colon; 98.2% in the experiment with SNB-75 CNS; 100% with SNB-19 CNS; 97.6% in the experiment on U251 CNS; 99.7% in the experiment with PC-3 prostate. The growth in the experiment with SK-MEL-5 melanoma is 111%; in the experiment with UACC-62 melanoma, 87.6%; with LOX IMVI melanoma, 102%; with SK-MEL-28 melanoma it was 113%; in the experiment on SK-MEL-2 melanoma, 103%; in the experiment with EKVX NSCLC it was 96.9%. The growth with SN12C renal was 101%; in the experiment with UO-31 renal, 84.1%; with TK-10 renal, 94.2%; with ACHN renal, 100%; with CAKI-1 renal, 87.6%; with MOLT-4 leukemia, 85.7%.

Consider `O=C(NCCCl)Nc1nccnc1OCc1ccc(F)cc1`, for which the growth is 104% with HCT-15 colon; 102% in the experiment on HT29 colon; 90.3% in the experiment on SNB-75 CNS; 94.9% in the experiment on SNB-19 CNS; 101% with U251 CNS; 96.5% with PC-3 prostate. The growth in the experiment with SK-MEL-5 melanoma was 107%; in the experiment on UACC-62 melanoma, 93.7%; with LOX IMVI melanoma, 98.3%; with SK-MEL-28 melanoma, 109%; in the experiment with SK-MEL-2 melanoma, 100%; in the experiment on EKVX NSCLC, 97.5%. Further, the growth in the experiment with SN12C renal is 94.1%; in the experiment with UO-31 renal, 86.8%; in the experiment on TK-10 renal, 138%; in the experiment with ACHN renal it was 105%; in the experiment on CAKI-1 renal it was 89.6%; in the experiment on A498 renal, 105%. Further, the growth in the experiment on CCRF-CEM leukemia is 96%; with MOLT-4 leukemia, 91.9%.

With `Cc1cc(CSc2ccc(Cl)cc2)ccc1N`, the growth is 98.3% in the experiment on HCT-15 colon; 106% in the experiment on HT29 colon; 87.3% in the experiment with SNB-75 CNS; 84.3% in the experiment on SNB-19 CNS; 78.6% with U251 CNS; 76.5% in the experiment on PC-3 prostate. For the same molecule, the growth was 103% with SK-MEL-5 melanoma; 90.5% with UACC-62 melanoma; 98.6% in the experiment with LOX IMVI melanoma; 111% with SK-MEL-28 melanoma; 99.7% in the experiment on SK-MEL-2 melanoma; 85.8% in the experiment on EKVX NSCLC. Moreover, the growth with SN12C renal was 42%; in the experiment with UO-31 renal it was 29.4%; in the experiment on TK-10 renal it was 101%; with ACHN renal, 102%; in the experiment on CAKI-1 renal, 95.1%; in the experiment with CCRF-CEM leukemia, 3.59% (active). The growth with MOLT-4 leukemia was 49.7%.

For `CCCCN(CCCC)CC(O)CN(CC)CC` (centres undefined), the growth with HCT-15 colon is 104%; in the experiment on HT29 colon, 88%; in the experiment on SNB-75 CNS it was 87.3%; in the experiment with SNB-19 CNS it was 105%; with U251 CNS, 102%; with PC-3 prostate, 97.7%. The growth in the experiment with SK-MEL-5 melanoma was 96.2%; in the experiment on UACC-62 melanoma, 105%; with LOX IMVI melanoma it was 96.1%; in the experiment on SK-MEL-28 melanoma it was 109%; in the experiment on SK-MEL-2 melanoma it was 91.5%; in the experiment on EKVX NSCLC, 107%. For the same molecule, the growth is 96.4% with SN12C renal; 72.8% in the experiment with UO-31 renal; 92.7% with TK-10 renal; 102% in the experiment with ACHN renal; 93.8% in the experiment on CAKI-1 renal; 111% with A498 renal. For the same molecule, the growth in the experiment on CCRF-CEM leukemia was 104%; with MOLT-4 leukemia, 96%.

In the case of `CCOC(=O)C1=NN(c2ccccc2)C2=NC(=O)/C(=C\c3cn(-c4ccccc4)nc3-c3cc4ccccc4o3)C(=O)N12`, the growth is 101% with HCT-15 colon; 98% with HT29 colon; 94.7% in the experiment on SNB-75 CNS; 89.5% in the experiment with SNB-19 CNS; 99.4% in the experiment with U251 CNS; 88.2% in the experiment on PC-3 prostate. Also, the growth was 94.3% in the experiment with SK-MEL-5 melanoma; 82.3% in the experiment with UACC-62 melanoma; 95.9% with LOX IMVI melanoma; 110% with SK-MEL-28 melanoma; 99.3% in the experiment with SK-MEL-2 melanoma; 90.2% in the experiment on EKVX NSCLC. Besides, the growth is 94.3% in the experiment on SN12C renal; 68.5% in the experiment with UO-31 renal; 161% with TK-10 renal; 94.8% in the experiment with ACHN renal; 112% in the experiment on A498 renal; 95.8% with CCRF-CEM leukemia. In addition, in the experiment on MOLT-4 leukemia, the growth is 96.3%.
